Here are results for twelve sequences from PMC5700166.

What all share (test): protein-binding microarray (PBM); PBM: ~300 nM protein, 6 mM HEPES pH 7.8, 80 mM KCl, 0.5 mM EDTA, 0.5 mM EGTA, 6% glycerol, 35 ng/ul poly-dIdC, 1% milk, 1 h, room temperature; Ap Aiptasia and Nv Nematostella (sea anemones) / Co Capsaspora / Aq Amphimedon (sponge) / Dm Drosophila / Hu human; RHD is the Rel homology domain; high values mean tight binding
Holding throughout (settings): dsDNA, one strand shown

The target in experiment [1] is T1, GST-Ap-NF-kB RHD (Exaiptasia pallida (Aiptasia), UniProt A0A913YAJ5 2-422).
T1 sequence: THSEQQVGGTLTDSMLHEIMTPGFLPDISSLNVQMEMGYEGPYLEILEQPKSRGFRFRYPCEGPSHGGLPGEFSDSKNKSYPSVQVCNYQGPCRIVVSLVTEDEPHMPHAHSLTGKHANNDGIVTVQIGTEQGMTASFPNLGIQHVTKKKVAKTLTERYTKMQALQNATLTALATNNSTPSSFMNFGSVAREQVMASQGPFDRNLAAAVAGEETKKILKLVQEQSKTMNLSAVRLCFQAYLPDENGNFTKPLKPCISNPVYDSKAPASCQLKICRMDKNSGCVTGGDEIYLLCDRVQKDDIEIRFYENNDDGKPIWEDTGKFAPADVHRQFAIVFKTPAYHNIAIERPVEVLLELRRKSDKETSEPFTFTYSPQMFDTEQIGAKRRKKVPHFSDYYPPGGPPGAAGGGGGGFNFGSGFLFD

The target in experiment [2] is T2, GST-Nv-NF-kB (Cys allele) (Nematostella vectensis, UniProt E5G601 2-411).
T2 sequence: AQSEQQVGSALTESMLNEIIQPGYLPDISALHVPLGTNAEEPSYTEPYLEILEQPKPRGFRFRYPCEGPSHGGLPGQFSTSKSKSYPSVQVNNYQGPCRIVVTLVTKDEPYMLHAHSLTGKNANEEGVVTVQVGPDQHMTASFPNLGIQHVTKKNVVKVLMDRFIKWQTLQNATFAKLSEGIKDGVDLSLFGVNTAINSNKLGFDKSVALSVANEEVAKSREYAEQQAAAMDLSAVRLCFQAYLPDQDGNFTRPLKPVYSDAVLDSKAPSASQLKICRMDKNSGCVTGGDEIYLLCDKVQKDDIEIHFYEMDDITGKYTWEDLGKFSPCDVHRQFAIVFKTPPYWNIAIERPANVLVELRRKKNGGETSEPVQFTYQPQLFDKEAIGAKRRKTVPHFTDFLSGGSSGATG

The target in experiment [3] is T3, GST-Nv-NF-kB (Ser allele) (Nematostella vectensis, UniProt A7UNT2 2-411).
T3 sequence: T2 sequence with Q21R, C66S, S207N, E215Q, V217A, E225K, A268E, D399E

Experiment [4] has as its target T4, GST-Co-NF-kB (Capsaspora owczarzaki, UniProt F1ARL5 200-546).
T4 sequence: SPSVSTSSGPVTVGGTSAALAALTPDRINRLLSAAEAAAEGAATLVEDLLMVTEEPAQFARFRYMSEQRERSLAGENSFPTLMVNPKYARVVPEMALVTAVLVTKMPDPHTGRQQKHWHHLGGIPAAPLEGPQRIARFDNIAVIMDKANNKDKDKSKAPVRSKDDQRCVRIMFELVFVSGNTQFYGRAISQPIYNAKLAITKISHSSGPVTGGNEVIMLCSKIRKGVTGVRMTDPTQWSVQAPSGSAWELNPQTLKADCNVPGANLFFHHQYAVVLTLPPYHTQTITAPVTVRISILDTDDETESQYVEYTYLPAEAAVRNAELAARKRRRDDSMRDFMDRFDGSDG

Experiment [5] deals with T5, GST-Dm-Relish (Drosophila melanogaster, UniProt Q94527 99-473).
T5 sequence: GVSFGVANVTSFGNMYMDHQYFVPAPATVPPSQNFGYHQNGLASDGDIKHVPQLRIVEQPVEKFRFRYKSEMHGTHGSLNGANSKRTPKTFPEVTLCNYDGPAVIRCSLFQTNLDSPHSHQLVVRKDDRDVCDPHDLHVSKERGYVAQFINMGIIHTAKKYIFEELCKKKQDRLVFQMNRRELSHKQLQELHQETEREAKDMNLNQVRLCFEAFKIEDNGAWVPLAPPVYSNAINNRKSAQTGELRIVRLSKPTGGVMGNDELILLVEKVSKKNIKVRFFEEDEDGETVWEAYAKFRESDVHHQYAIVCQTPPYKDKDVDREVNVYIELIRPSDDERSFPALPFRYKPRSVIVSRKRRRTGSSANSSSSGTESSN

The target in experiment [6] is T6, GST-Aq-NF-kB (Amphimedon queenslandica, UniProt A9Y5G7 2-389).
T6 sequence: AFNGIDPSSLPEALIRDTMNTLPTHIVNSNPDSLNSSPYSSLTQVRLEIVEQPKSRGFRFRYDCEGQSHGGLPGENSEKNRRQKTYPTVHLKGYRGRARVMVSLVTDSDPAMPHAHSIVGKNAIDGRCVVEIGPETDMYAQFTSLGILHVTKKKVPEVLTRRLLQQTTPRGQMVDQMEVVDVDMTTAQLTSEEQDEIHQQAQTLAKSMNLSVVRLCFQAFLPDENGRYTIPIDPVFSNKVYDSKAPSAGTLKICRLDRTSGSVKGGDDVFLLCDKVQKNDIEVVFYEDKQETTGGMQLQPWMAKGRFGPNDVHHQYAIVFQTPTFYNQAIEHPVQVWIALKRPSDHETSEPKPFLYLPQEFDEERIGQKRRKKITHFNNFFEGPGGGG

Experiment [7] deals with GST-Hu-p50 (Homo sapiens, UniProt P19838 7-356).

Residue numbers refer to the chain shown, from its start.

Chain of GST-Hu-p50 (P19838 7-356): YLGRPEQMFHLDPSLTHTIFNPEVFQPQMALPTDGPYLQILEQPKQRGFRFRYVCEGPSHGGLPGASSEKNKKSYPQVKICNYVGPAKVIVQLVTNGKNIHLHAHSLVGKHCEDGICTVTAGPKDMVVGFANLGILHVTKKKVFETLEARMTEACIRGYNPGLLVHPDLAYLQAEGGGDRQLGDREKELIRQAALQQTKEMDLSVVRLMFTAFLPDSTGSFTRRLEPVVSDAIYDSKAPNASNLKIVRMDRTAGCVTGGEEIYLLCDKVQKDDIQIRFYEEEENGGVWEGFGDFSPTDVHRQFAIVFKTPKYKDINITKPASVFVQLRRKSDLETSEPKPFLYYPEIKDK

As for “CCGATTAACATCAGGACCTCCCCTGATGTTAATCGGGTCTTGATTCGCTTGACGCTGCTG”, the binding signal in experiment [1] stood at 5.62 z-score; in experiment [2], 4.17 z-score; in experiment [3], 2.85 z-score; in experiment [4], 2.53 z-score; in experiment [5] it was 5.19 z-score; in experiment [6], 6.93 z-score. Besides, the binding signal in experiment [7] was 3.65 z-score.

“CCGATTAACATCAGCTTCCCCCCTGATGTTAATCGGGTCTTGATTCGCTTGACGCTGCTG”: the binding signal came to 5.3 z-score in experiment [1]; 4.97 z-score in experiment [2]; 5.68 z-score in experiment [3]; 7.68 z-score in experiment [4]; 4.2 z-score in experiment [5]; 4.55 z-score in experiment [6]. The binding signal in experiment [7] was 4.95 z-score.

For the sequence “CCGATTAACATCAATATAACCCCTGATGTTAATCGGGTCTTGATTCGCTTGACGCTGCTG”, the binding signal in experiment [1] stood at 3.99 z-score; in experiment [2], 2.48 z-score; in experiment [3], 2.08 z-score; in experiment [4], 2.11 z-score; in experiment [5], 2.05 z-score; in experiment [6] it was 2.37 z-score. The same sequence came in with a binding signal in experiment [7] of 2.73 z-score.

For the sequence “CCGATTAACATCAGAGATTCCCCTGATGTTAATCGGGTCTTGATTCGCTTGACGCTGCTG”, the binding signal in experiment [1] amounted to 8.42 z-score; in experiment [2] it was 9.61 z-score; in experiment [3], 10.1 z-score; in experiment [4] it was 6.66 z-score; in experiment [5], 6.36 z-score; in experiment [6], 7.04 z-score. In experiment [7], the binding signal is 6.76 z-score.

With “CCGATTAACATCAAATTCCCCCGTGATGTTAATCGGGTCTTGATTCGCTTGACGCTGCTG”, the binding signal amounted to 9.52 z-score in experiment [1]; 8.91 z-score in experiment [2]; 9.58 z-score in experiment [3]; 11 z-score in experiment [4]; 8.23 z-score in experiment [5]; 7.32 z-score in experiment [6]. The same sequence displayed a binding signal in experiment [7] of 7.06 z-score.

Consider “CCGATTAACATCAGGGGTTTTTATGATGTTAATCGGGTCTTGATTCGCTTGACGCTGCTG”, for which the binding signal in experiment [1] came to 8.01 z-score; in experiment [2], 8.52 z-score; in experiment [3], 7.26 z-score; in experiment [4], 2.38 z-score; in experiment [5], 8.58 z-score; in experiment [6], 7.14 z-score. For the same sequence, the binding signal in experiment [7] is 7.21 z-score.

With “CCGATTAACATCAAAAATTTCCCTGATGTTAATCGGGTCTTGATTCGCTTGACGCTGCTG”, the binding signal is 5.61 z-score in experiment [1]; 8.92 z-score in experiment [2]; 8.77 z-score in experiment [3]; 5.47 z-score in experiment [4]; 6.05 z-score in experiment [5]; 7.58 z-score in experiment [6]. In experiment [7], this sequence yielded a binding signal of 5.67 z-score.

Consider “CCGATTAACATCATGGGGGGAAATGATGTTAATCGGGTCTTGATTCGCTTGACGCTGCTG”, for which the binding signal in experiment [1] came to 6.36 z-score; in experiment [2] it was 6.46 z-score; in experiment [3], 7.43 z-score; in experiment [4], 9.84 z-score; in experiment [5] it was 4.25 z-score; in experiment [6], 5.5 z-score. Further, in experiment [7], the binding signal worked out at 6.02 z-score.

Take “CCGATTAACATCAAGGGGGGATGTGATGTTAATCGGGTCTTGATTCGCTTGACGCTGCTG”: the binding signal in experiment [1] was determined as 5.69 z-score; in experiment [2], 4.01 z-score; in experiment [3], 5.38 z-score; in experiment [4], 4.75 z-score; in experiment [5], 4.07 z-score; in experiment [6], 4.34 z-score. Moreover, the binding signal in experiment [7] came to 4.32 z-score.

Take “CCGATTAACATCAACGAATCCCCTGATGTTAATCGGGTCTTGATTCGCTTGACGCTGCTG”: the binding signal in experiment [1] stood at 6.25 z-score; in experiment [2], 6.07 z-score; in experiment [3], 8.58 z-score; in experiment [4], 2.93 z-score; in experiment [5], 4.84 z-score; in experiment [6], 3.82 z-score. In addition, the binding signal in experiment [7] was 5.69 z-score.

“CCGATTAACATCAGGGGAACTTATGATGTTAATCGGGTCTTGATTCGCTTGACGCTGCTG”: the binding signal in experiment [1] was 7.4 z-score; in experiment [2], 8.58 z-score; in experiment [3], 8.41 z-score; in experiment [4], 7.21 z-score; in experiment [5], 7.11 z-score; in experiment [6], 6.48 z-score. This sequence had a binding signal in experiment [7] of 5.95 z-score.

Regarding “CCGATTAACATCAGGGGGATTACTGATGTTAATCGGGTCTTGATTCGCTTGACGCTGCTG”, the binding signal in experiment [1] was 8.76 z-score; in experiment [2] it was 7.64 z-score; in experiment [3], 8.21 z-score; in experiment [4], 5.85 z-score; in experiment [5], 9.03 z-score; in experiment [6], 6.92 z-score. In experiment [7], this sequence showed a binding signal of 7.22 z-score.
